Compounds without any hit were thinned out: in the full panel of roughly 79,000, 15% have a hit. Rule as the data show it: active = growth inhibition above about 70%; inactive = the rest.
Legend:
[1] = NCI Yeast Anticancer Drug Screen. Data for the rad50 strain (AID 155);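 also: 0% = growth of vehicle-only cultures of the same strain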; conditions: S. cerevisiae rad50 strain growth inhibition; at 50.0 µM; active compounds read high
Procedure, shortened: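 Relative growth inhibition (compound vs vehicle) was measured in yeast with a defined repair-gene alteration.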

[2] = NCI Yeast Anticancer Drug Screen. Data for the mec2-1 strain (AID 157); conditions: S. cerevisiae mec2-1 strain, at 50.0 µM, active compounds read high
Procedure, shortened: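 Strain: mec2-1 (DNA repair/cell cycle alteration). Compound exposure, then growth measured; inhibition expressed relative to vehicle.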

[3] = NCI Yeast Anticancer Drug Screen. Data for the sgs1 mgt1 strain (AID 161);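 also: 0% = growth of cultures given vehicle only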; conditions: S. cerevisiae sgs1 mgt1 strain, at 50.0 µM, active compounds read high
Procedure, shortened: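 Mutant yeast exposed to compound; growth scored against vehicle-only wells.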

[4] = NCI Yeast Anticancer Drug Screen. Data for the cln2 rad14 strain (AID 165);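 also: 0% = growth equal to vehicle treated cultures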; conditions: S. cerevisiae cln2 rad14 strain, at 50.0 µM, active compounds read high
Procedure, shortened: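 Compounds are applied to the cln2 rad14 yeast strain, and growth is then compared with that of vehicle-treated cultures to give inhibition.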

[5] = NCI Yeast Anticancer Drug Screen. Data for the bub3 strain (AID 167); conditions: S. cerevisiae bub3 mutant strain, at 50.0 µM, active compounds read high
Procedure, shortened: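 Screening used yeast with an engineered genetic alteration affecting cell cycle control. Compound-exposed cultures were compared with vehicle cultures, and reduced growth was taken as inhibition.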

[6] = NCI Yeast Anticancer Drug Screen. Data for the mlh1 rad18 strain (AID 175); conditions: S. cerevisiae mlh1 rad18 strain growth inhibition; at 50.0 µM; active compounds read high
Procedure, shortened: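 Read-out is yeast growth inhibition, calculated against vehicle-only controls. The compound was applied to a strain engineered with DNA damage repair alterations.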

Measured: growth inhibition

CN(C)C(=O)Oc1c(Cl)cccc1Cl
inactive: [1] 28.4% | [2] 24.4% | [3] 5.65% | [4] 10.5% | [5] 36.8% | [6] 14.1%

C[CH2][Pb]([CH2]C)([CH2]C)[O]C(=O)c1ccccc1
inactive: [1] -0.3% | [2] 1.6% | [3] 10.2% | [4] -3.35% | [5] 1.35% | [6] 5.35%

c1ccc(C2(N3CCC4(CC3)OCCO4)CCCCC2)cc1
inactive: [1] 13% | [2] -2.9% | [3] 9.2% | [4] -17.6% | [5] 1.35% | [6] 6.35%

COP(=O)(OC)C(N)CCSC (configuration not stated)
inactive: [1] -25.1% | [2] -65.7% | [3] -61.8% | [4] 23.7% | [5] 17.1% | [6] -2.1%

CCOP(=O)(OCC)/C(C#N)=C/c1cc(O)ccc1O
inactive: [1] -34.2% | [2] -35.1% | [3] -51.9% | [4] -10.2% | [5] -47.9% | [6] -45.8%

CC1C/C(=C\N=[N+]=[N-])C(=O)O1 (configuration not stated)
inactive: [1] -11.4% | [2] 14.7% | [3] 6% | [4] -4.9% | [5] 12.4% | [6] -0.05%

CC1CN=C(Nc2ccc(F)c(Cl)c2)S1 (configuration not stated)
inactive: [1] -14.4% | [2] -16.1% | [3] -44.9% | [4] 8.65% | [5] -0.25% | [6] -22.9%
